Assay results taken from the supplement of paper PMC11865577.
Structures can show the parent of a compound that is named as a salt.

Test system: SARS-CoV-2 low-rank motif (SARS-low)
Assay: normalised indicator fluorescence (fraction of RNA + indicator signal without compound); higher = less displacement of indicator (weaker competition)
Conditions: compound concentration: 5 uM; 30 min; indicator: TO-PRO-3 0.5 uM; RNA concentration: 0.5 uM
Outline: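 Values are ratios: indicator fluorescence, less a buffer-plus-indicator blank, over the RNA-plus-indicator signal with no compound, as the mean of two independent experiments. This displacement screen used TO-PRO-1 or TO-PRO-3 with RNA in 96-well plates, in 20 mM phosphate pH 7.0, 20 mM NaCl, 80 mM KCl. Compounds went in at about 5 uM final, and readings were taken after 30 min on an Infinite 200 PRO at 485 or 620 nm excitation.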

| Structure (SMILES) | normalised indicator fluorescence |
| --- | --- |
| O=C(/C=C/C=C/c1ccc2c(c1)OCO2)N1CCCCC1 [Piperine] | 1.15 |
| COc1ccc(-c2coc3cc(O)ccc3c2=O)cc1O [Calycosin] | 1.09 |
| COc1ccc(-c2nc(-c3cc(C(F)(F)F)cc(C(F)(F)F)c3)n(Cc3ccc(C(N)=O)cc3)c2-c2ccc(OC)cc2)cc1 [Apoptozole] | 1.14 |
| Oc1ccc(OCc2ccccc2)cc1 [Monobenzone] | 1.21 |
| CC(C)(O)[C@@H]1CC[C@](C)([C@H]2[C@@H](O)C[C@@]3(C)[C@@H]4C[C@H](O)[C@H]5C(C)(C)[C@@H](O[C@@H]6OC[C@@H](O)[C@H](O)[C@H]6O[C@@H]6O[C@H](CO)[C@@H](O)[C@H](O)[C@H]6O)CC[C@@]56C[C@@]46CC[C@]23C)O1 [Astragaloside III] | 0.988 |
| N=C(NCCCCCCNC(=N)NC(=N)Nc1ccc(Cl)cc1)NC(=N)Nc1ccc(Cl)cc1 [Chlorhexidine] | 1.16 |
| O=C(NC(Cc1cc(=O)[nH]c2ccccc12)C(=O)O)c1ccc(Cl)cc1 (stereo unspecified) [Rebamipide] | 1.07 |
| C[C@H]1[C@H](C)CC[C@]2(C(=O)O[C@@H]3O[C@H](CO[C@@H]4O[C@H](CO)[C@@H](O[C@@H]5O[C@H](C)[C@H](O)[C@@H](O)[C@H]5O)[C@H](O)[C@H]4O)[C@@H](O)[C@H](O)[C@H]3O)CC[C@]3(C)C(=CC[C@@H]4[C@@]5(C)C[C@@H](O)[C@H](O)[C@@](C)(CO)[C@@H]5CC[C@]43C)[C@H]12 [Asiaticoside] | 1.3 |
| C[C@H](CCC(=O)NCCS(=O)(=O)O)[C@H]1CC[C@H]2[C@@H]3[C@@H](O)C[C@@H]4C[C@H](O)CC[C@]4(C)[C@H]3CC[C@]12C [Tauroursodeoxycholic Acid] | 1.52 |
| CN(NC(=O)CC(=O)NN(C)C(=S)c1ccccc1)C(=S)c1ccccc1 [Elesclomol] | 1.25 |
| O=CN1CC/C(=C/c2ccc3c(c2)OCO3)C1=O | 1.08 |
| O=C(O)CCc1ccc(O)cc1O [Hydroumbellic acid] | 1.15 |
| Cn1cc(-c2ccc3c(c2)CCN3C(=O)Cc2cccc(C(F)(F)F)c2)c2c(N)ncnc21 | 1.24 |
| CC1=CC(=O)c2c(O)cccc2C1=O [Plumbagin] | 1.02 |
| CCCC(C(=O)OCCN(CC)CC)(c1ccccc1)c1ccccc1 [Proadifen hydrochloride] | 1.04 |
| C[C@H]1[C@H](C)CC[C@]2(C(=O)O)CC[C@]3(C)C(=CC[C@@H]4[C@@]5(C)C[C@@H](O)[C@H](O)[C@@](C)(CO)[C@@H]5CC[C@]43C)[C@H]12 [Asiatic acid] | 0.985 |
| O=C1C[C@@H](c2ccc(O)cc2)Oc2cc(O)cc(O)c21 [Naringenin] | 1.12 |
| CC1=NN(c2ccccc2)C(=O)C1 [Edaravone] | 1.32 |

| Structure (SMILES) | normalised indicator fluorescence |
| --- | --- |
| CCc1oc2ccccc2c1C(=O)c1cc(Br)c(O)c(Br)c1 [Benzbromarone] | 1.4 |
| Oc1ccc(OC2CCCCO2)cc1 (stereo unspecified) [Deoxyarbutin] | 0.988 |
| COc1ccc(C(=C2C(=O)Nc3ccccc32)c2ccc(OC)cc2)cc1 | 1.17 |
| O=C1O[C@H]([C@@H](O)CO)C(O)=C1O [L(+)-Ascorbic acid] | 1.24 |
| CNC(=O)c1ccc(C)c(-n2c(C)cc(OCc3ccc(F)cc3F)c(Br)c2=O)c1 | 1.07 |
| O=C(O)/C=C/c1ccc(Cn2ccnc2)cc1 [Ozagrel hydrochloride] | 1.09 |
| N#Cc1c(NC(=O)c2cccc3ccccc23)sc2c1CCCC2 | 1.1 |
| O=C(Nc1ccc2[nH]nc(-c3ccncc3)c2c1)[C@@H]1CCN(CC(=O)N2CCN(c3ccc(-c4ncccn4)cc3)CC2)C1 | 1.26 |
| O=C1c2c(O)cc(O)cc2OC(c2ccc(O)c(O)c2)C1O (stereo unspecified) [Taxifolin] | 1.31 |
| C[C@H]1Oc2cc(cnc2N)-c2c(nn(C)c2C#N)CN(C)C(=O)c2ccc(F)cc21 [Lorlatinib] | 1.23 |
| CC(C)c1cc(-c2n[nH]c(=O)n2-c2ccc3c(ccn3C)c2)c(O)cc1O [Ganetespib] | 1.28 |
| Cc1cc(C(C)(C)C)c(O)c(C(C)(C)C)c1 | 1.23 |
| CC(=O)O[C@H]1C[C@@]2(C)[C@@H](C[C@@H](O)[C@H]3[C@@]4(C)CC[C@@H](O)[C@@H](C)[C@@H]4CC[C@@]32C)/C1=C(\CCC=C(C)C)C(=O)O [Fusidine] | 1.12 |
| Oc1ccc(-c2nc(-c3ccc(F)cc3)c(-c3ccncc3)[nH]2)cc1 | 1.23 |
| Cc1cc(NC(=O)c2cccc(NC(=O)/C=C/CN(C)C)c2)ccc1Nc1nccc(-c2cccnc2)n1 | 1.14 |
| O=C(O)/C=C/c1ccc(Cn2ccnc2)cc1 [Ozagrel] | 1.21 |
| COc1ccc2c(c[n+](C)c3c4cc5c(cc4ccc23)OCO5)c1OC [Chelerythrine chloride] | 0.807 |
| O=c1c(O)c(-c2cc(O)c(O)c(O)c2)oc2cc(O)cc(O)c12 [Myricetin] | 0.0645 |
